Experimental findings from ChEMBL document CHEMBL3988442, “University of Dundee, Small-Polar-MMV Screening Library” (2021) are described below.

Set-up in all cases: scale not given: direction of the effect not stated beside the values
The target of assay [1] is Protein translocase subunit SecA (Escherichia coli (strain K12)) (UniProt P10408). As to the kind of experiment: Assay to Identify E. coli SecA ATPase Inhibitors. In kind it is functional. Particulars: 30 µM.
The target of assay [2] is T1, Ubiquitin-activating enzyme e1, putative (Leishmania donovani (strain BPK282A1)) (UniProt E9BSI1).
T1 sequence (whole entry): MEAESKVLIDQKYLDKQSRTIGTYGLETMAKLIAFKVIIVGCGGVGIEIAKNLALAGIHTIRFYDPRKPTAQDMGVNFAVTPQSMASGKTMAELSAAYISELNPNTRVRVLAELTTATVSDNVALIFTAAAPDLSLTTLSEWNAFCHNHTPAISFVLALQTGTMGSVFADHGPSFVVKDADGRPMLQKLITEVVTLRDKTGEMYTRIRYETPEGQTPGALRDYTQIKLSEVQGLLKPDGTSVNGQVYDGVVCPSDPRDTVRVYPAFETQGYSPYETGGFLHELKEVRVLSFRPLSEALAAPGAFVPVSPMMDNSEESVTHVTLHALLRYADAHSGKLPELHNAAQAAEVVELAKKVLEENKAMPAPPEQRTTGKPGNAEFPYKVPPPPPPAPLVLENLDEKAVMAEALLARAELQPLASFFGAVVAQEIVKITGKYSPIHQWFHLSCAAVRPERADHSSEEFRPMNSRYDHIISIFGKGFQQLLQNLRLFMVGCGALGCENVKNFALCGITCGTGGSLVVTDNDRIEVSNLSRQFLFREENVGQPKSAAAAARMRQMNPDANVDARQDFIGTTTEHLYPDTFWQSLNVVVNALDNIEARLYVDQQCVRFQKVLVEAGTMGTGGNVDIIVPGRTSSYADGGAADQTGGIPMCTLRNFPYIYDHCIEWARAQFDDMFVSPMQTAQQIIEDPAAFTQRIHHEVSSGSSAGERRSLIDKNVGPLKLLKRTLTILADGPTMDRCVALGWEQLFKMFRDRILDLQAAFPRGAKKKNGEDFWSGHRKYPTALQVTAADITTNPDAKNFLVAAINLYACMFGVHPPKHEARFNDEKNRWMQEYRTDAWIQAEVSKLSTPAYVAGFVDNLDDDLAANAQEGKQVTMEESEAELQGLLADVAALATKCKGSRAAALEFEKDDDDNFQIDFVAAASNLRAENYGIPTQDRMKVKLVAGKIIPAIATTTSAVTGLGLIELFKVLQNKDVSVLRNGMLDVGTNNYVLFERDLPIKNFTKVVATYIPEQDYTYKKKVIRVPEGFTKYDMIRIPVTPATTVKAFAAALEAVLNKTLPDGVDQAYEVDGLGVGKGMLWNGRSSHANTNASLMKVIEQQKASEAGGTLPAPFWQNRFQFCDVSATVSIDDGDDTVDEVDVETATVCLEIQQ
As to the kind of experiment: Leishmania donovani Ubiquitin Activating Enzyme (LdE1). Type of assay: functional. The conditions noted are these: 30 µM.

Assay [3] concerns the target Sialic acid-binding Ig-like lectin 9 (Homo sapiens) (UniProt Q9Y336). As to the kind of experiment: Hs-Siglec9 ALPHAscreen SOP 20170721. Particulars: 10 µM. For orientation: Alpha assays give light when donor and acceptor beads are brought close together.
Another assay relates to Trypanosoma cruzi. As to the kind of experiment: Trypanosoma cruzi phosphomannomutase and mannose-1-phosphate guanylyltransferase assay. In kind it is functional. The conditions noted are these: 10 µM.
The target of assay [4] is T2, Arginase-2, mitochondrial (Homo sapiens) (UniProt P78540).
T2 sequence (whole entry): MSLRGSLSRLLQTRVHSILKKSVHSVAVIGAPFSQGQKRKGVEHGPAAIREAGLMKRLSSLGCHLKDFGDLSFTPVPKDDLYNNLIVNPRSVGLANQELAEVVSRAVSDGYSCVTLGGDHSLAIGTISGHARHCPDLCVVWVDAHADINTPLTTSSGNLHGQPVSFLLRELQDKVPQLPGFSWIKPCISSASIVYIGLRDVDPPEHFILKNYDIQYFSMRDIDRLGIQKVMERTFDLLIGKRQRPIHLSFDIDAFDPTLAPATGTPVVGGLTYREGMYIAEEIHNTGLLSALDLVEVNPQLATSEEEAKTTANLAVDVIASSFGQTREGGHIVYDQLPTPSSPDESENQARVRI
As to the kind of experiment: in vitro enzyme assay to detect the production of urea directly proportional to the activity of Arginase II. Also: in the data most compounds retested in dose-response had high values. Type of assay: functional. Particulars: 33.3 µM.

The target in assay [5] is T3, Proteasome subunit beta (Trypanosoma cruzi) (UniProt O96673).
T3 sequence (whole entry): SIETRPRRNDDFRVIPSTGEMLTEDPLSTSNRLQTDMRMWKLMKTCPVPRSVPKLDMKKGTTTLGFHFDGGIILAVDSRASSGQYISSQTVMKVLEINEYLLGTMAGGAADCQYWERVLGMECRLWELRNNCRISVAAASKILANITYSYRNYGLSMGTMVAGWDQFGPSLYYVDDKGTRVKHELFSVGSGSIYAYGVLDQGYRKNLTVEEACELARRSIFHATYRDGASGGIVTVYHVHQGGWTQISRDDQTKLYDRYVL
As to the kind of experiment: Trypanosoma cruzi proteasome chymotrypsin-like activity (TcProtChymo) assay. Also: in the data most compounds retested in dose-response had high values. Particulars: 9.37 µM. In kind it is functional.

The next assay is filed under the species Homo sapiens. As to the kind of experiment: To identify inhibition of the IFN signalling (Jak-Stat) pathway via expression of an eGFP reporter gene under the control of an IFN-stimulated response element (ISRE) containing MxA promoter. Type of assay: functional. Particulars: 30 µM. For orientation: Reporter assays use an easily measured gene product as a stand-in for the process of interest.

Assay [6] has as its target T4, Tyrosyl-tRNA synthetase, putative (Trypanosoma cruzi (strain CL Brener)) (UniProt Q4DSP6).
T4 sequence (whole entry): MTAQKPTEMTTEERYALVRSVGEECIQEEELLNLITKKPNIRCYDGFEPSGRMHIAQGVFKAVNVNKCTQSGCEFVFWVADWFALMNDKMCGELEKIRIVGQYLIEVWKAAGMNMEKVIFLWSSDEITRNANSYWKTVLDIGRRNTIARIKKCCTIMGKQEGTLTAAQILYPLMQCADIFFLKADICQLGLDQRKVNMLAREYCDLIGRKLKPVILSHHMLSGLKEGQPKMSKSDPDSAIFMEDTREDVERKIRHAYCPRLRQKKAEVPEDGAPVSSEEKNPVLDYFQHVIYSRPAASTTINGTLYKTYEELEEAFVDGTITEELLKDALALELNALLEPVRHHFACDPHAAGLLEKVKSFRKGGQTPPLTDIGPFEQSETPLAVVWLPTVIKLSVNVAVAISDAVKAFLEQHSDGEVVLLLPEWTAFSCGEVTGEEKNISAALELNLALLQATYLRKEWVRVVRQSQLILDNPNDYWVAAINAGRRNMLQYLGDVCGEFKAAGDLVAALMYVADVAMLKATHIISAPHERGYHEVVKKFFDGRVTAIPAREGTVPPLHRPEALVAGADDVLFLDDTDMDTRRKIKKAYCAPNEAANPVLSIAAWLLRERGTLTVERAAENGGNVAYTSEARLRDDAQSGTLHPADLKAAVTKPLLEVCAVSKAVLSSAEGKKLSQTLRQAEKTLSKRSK
As to the kind of experiment: Trypanosoma cruzi tyrosyl tRNA synthetase (TcYRS) _High Tyrosine SOP. Also: in the data most compounds retested in dose-response had high values. Type of assay: functional. Particulars: 30 µM.

The target of assay [7] is T4, Tyrosyl-tRNA synthetase, putative (Trypanosoma cruzi (strain CL Brener)). As to the kind of experiment: Trypanosoma cruzi tyrosyl tRNA synthetase (TcYRS) SOP. Type of assay: functional. The conditions noted are these: 30 µM.
In assay [8] the target is Chromo domain-containing protein 1 (Saccharomyces cerevisiae (strain ATCC 204508 / S288c) (Baker's yeast)) (UniProt P32657). As to the kind of experiment: ScCHD-1 Enzyme Inhibition Assay. Also: in the data most compounds retested in dose-response had high values. Particulars: 30 µM. In kind it is functional.

For part of these data: Potency and affinity values are given separately.

Protein translocase subunit SecA (Escherichia coli (strain K12)), sequence (P10408 whole entry): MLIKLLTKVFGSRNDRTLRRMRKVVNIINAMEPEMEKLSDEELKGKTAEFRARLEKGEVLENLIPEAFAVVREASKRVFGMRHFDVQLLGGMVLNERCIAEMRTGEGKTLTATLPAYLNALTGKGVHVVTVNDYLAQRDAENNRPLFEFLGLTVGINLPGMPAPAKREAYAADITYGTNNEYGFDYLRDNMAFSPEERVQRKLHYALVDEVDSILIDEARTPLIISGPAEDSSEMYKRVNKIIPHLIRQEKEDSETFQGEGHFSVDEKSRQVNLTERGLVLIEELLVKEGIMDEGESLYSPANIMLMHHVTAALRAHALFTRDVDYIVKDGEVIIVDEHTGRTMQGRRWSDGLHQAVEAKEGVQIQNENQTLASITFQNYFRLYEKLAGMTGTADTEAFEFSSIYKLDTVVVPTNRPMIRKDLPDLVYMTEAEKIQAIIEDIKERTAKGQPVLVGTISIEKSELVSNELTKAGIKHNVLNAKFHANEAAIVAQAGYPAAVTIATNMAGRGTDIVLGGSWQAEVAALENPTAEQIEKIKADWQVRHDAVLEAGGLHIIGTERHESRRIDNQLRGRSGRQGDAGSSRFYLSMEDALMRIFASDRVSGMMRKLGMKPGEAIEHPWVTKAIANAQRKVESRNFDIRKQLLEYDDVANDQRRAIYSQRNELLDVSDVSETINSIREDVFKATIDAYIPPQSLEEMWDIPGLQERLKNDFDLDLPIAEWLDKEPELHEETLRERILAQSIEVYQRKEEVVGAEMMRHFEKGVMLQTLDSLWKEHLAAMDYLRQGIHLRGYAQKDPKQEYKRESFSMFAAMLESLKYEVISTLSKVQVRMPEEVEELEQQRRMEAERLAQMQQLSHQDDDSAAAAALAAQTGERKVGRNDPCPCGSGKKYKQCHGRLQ
Chromo domain-containing protein 1 (Saccharomyces cerevisiae (strain ATCC 204508 / S288c) (Baker's yeast)), sequence (P32657 whole entry, the tested form may be a part): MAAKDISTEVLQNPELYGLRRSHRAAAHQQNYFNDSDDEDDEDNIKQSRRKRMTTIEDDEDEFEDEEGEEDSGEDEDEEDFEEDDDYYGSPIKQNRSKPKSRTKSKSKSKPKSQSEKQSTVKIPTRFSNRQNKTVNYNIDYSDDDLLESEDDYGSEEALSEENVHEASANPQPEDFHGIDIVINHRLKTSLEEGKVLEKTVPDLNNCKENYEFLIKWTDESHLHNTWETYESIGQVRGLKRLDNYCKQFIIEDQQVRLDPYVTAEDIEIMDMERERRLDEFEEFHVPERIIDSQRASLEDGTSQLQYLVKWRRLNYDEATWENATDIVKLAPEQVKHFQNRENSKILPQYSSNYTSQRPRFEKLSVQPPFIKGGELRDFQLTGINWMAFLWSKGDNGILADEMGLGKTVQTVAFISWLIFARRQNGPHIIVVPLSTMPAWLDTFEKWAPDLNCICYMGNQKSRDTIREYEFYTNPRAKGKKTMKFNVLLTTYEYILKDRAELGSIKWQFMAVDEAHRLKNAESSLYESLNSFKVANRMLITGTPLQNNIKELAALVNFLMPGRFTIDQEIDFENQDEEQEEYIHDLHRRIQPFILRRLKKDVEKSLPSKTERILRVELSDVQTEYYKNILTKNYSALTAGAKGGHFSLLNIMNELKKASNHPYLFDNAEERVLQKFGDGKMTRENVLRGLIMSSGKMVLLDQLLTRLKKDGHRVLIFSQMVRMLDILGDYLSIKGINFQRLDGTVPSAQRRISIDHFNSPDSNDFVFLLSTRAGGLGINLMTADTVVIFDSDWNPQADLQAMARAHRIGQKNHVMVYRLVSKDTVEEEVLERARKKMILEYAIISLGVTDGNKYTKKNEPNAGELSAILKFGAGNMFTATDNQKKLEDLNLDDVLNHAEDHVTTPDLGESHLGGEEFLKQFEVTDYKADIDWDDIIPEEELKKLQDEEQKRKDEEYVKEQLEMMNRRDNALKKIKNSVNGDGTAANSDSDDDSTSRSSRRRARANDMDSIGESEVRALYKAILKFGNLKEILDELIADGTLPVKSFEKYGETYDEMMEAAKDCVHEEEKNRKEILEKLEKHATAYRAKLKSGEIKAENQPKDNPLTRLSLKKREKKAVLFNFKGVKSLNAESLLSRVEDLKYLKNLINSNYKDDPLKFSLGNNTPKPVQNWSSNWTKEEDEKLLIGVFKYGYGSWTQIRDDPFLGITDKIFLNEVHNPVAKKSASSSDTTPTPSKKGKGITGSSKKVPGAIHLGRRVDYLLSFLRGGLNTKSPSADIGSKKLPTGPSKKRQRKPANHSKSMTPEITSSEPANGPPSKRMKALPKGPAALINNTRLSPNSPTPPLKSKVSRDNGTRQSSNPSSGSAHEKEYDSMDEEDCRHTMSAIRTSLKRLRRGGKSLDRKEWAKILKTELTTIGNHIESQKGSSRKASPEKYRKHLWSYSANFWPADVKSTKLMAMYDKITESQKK
Sialic acid-binding Ig-like lectin 9 (Homo sapiens), sequence (Q9Y336 whole entry): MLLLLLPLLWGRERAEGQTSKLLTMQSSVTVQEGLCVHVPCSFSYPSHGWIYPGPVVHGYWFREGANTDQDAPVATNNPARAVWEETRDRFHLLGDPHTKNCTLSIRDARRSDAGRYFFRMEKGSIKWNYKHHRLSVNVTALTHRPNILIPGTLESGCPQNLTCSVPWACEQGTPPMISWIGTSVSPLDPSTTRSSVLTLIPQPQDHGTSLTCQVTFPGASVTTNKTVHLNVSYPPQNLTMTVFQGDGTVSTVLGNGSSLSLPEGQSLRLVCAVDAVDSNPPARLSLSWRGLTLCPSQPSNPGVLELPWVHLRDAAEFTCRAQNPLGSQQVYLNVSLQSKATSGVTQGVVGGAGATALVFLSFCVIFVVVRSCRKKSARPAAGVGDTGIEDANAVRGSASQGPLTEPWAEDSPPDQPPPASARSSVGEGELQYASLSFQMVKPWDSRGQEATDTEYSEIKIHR

For `Cc1ccc(NC2CCN(C(=O)c3cnc(C)s3)CC2)nn1`, the Percent Effect in assay [1] is -3.62%; in assay [2], 10.7%; in assay [3], -0.486%; in the assay on Trypanosoma cruzi, -3.01%; in assay [4] it was 0.887%; in assay [5] it was -0.594%. Also, the Percent Effect in the assay filed under Homo sapiens was 15.9%; in assay [6], 5.79%; in assay [7] it was 12.8%; in assay [8], -6.74%.
Turning to `CN(C)S(=O)(=O)N1CCN(c2ccnc(N3CCCC3)n2)CC1`, the Percent Effect in assay [1] was -3.6%; in [2], -2.7%; in assay [3], -0.53%; with Trypanosoma cruzi, 3.01%; in assay [4], -1.75%; in [5], 8.39%. In addition, the Percent Effect in the assay listed under Homo sapiens is -13.3%; in assay [6], 3.72%; in assay [7], 4.88%; in assay [8], -0.866%.
As to `CN(CCNC(=O)c1scnc1Cl)c1ccccc1`, the Percent Effect in [1] was -1.49%; in assay [2], 10.7%; in assay [3], -1.26%; with Trypanosoma cruzi, -8.23%; in assay [4] it was 3.99%; in assay [5] it was 19.9%. Further, the Percent Effect was 20% in the assay filed under Homo sapiens, 1.58% in assay [6], 10.3% in assay [7] and -6.98% in assay [8].
`Cc1cc(CN2CCCC2Cn2cncn2)no1` (stereo not given): the Percent Effect in [1] is -4.42%; in [2], 17.9%; in assay [3] it was -10.5%; in the assay on Trypanosoma cruzi, 11.9%; in assay [4], -2.05%; in assay [5], 17%. For the same molecule, the Percent Effect in the assay listed under Homo sapiens was 0.869%; in assay [6], 3.35%; in [7] it was 20.5%; in assay [8], -10.5%.
For `COCC(C)N(C)C(=O)c1nc(S(C)(=O)=O)n2ccccc12` (stereo not given), the Percent Effect was -8.81% in [1]; 2.56% in assay [2]; -5.8% in assay [3]; -2.35% in the assay with Trypanosoma cruzi; -2.05% in assay [4]; -0.256% in assay [5]. The Percent Effect was 24.6% in the assay filed under Homo sapiens, 5.26% in assay [6], 8.43% in [7] and -0.536% in assay [8].
`Cc1ccc(N2CCC3(CCN(C(N)=O)CC3)CC2)nn1`: the Percent Effect was -4.59% in [1]; 1.3% in [2]; -5.12% in assay [3]; -8.47% in the assay on Trypanosoma cruzi; 3.64% in [4]; 13.5% in assay [5]. The Percent Effect in the assay listed under Homo sapiens was 5.72%; in [6], 1.58%; in assay [7] it was 0%; in assay [8], -0.155%.
In the case of `CCC1=N[C@@]2(CC[C@@H]3CN(C(=O)NCc4ccccc4)C[C@@H]32)C(=O)N1C`, the Percent Effect in assay [1] was -5.59%; in [2] it was -6.49%; in assay [3] it was -0.715%; with Trypanosoma cruzi, -3.02%; in assay [4] it was -2.02%; in assay [5] it was 5.21%. The Percent Effect in the assay listed under Homo sapiens was 6.81%; in assay [6] it was 1.58%; in assay [7], -10.3%; in assay [8], 0.585%.
Consider `O=C(c1cc2cc(F)ccc2[nH]1)N1CCC(Nc2cccnn2)CC1`, for which the Percent Effect in assay [1] is -5.68%; in assay [2], 7.79%; in assay [3] it was -3.05%; with Trypanosoma cruzi, -8.21%; in [4] it was -12.9%; in assay [5] it was 10.7%. Further, the Percent Effect in the assay listed under Homo sapiens was 14%; in assay [6] it was 0.98%; in assay [7] it was -2.35%; in assay [8], -5.32%.
Turning to `O=C1CC(c2ccncc2)C2(CCN(CCO)CC2)N1` (stereo not given), the Percent Effect in assay [1] is -2.64%; in [2] it was 3.9%; in [3], -0.555%; with Trypanosoma cruzi it was 5.55%; in assay [4], -3.64%; in assay [5], 8.91%. In addition, the Percent Effect in the assay filed under Homo sapiens was -9.49%; in [6] it was -0.526%; in [7] it was 2.56%; in assay [8], 17.5%.
